Experimental findings from PubChem BioAssay (NCATS) are described below.

Inconclusive results are not listed. Activity calls are given as the source filed them. Calls come from the whole dose curve; as a rule, active = well fitted cell-killing curve with a large enough effect; inconclusive = small, poorly fitted or top-dose-only effect, or effect the other way; inactive = no such curve, though single readings can be large or run the other way. Positions of bridges follow the written chain, without caps; N, C: chain ends. Non-standard residues stand in square brackets, D forms with d. Residues, ends and D or L forms follow the SMILES beside them. ξ: configuration not given here. *: point of attachment. Octanoyl(6-Me) = CCC(C)CCCCC(=O)*; ξThr(3R) = C[C@@H](O)C(N)C(=O)O; dDab = NCC[C@@H](N)C(=O)O; Dab = NCC[C@H](N)C(=O)O

A short description of assay [1]: Quantitative High-Throughput drug screen in 47 multiple myeloma cell lines against the NCATS MIPE library collection: XG1_PLB cell viability assay (AID 1919866). Note: nearly all actives have a fitted effect of over 35% in size. The essentials: (§1)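 ATP-based CellTiter-Glo luminescence after 48 h drug exposure (37 °C, 5% CO2) of 500 myeloma cells per well. DMSO-only wells set 100% viability, media-only wells 0%; MIPE 4.0 library added by pin tool.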

The nature of assay [2]: Quantitative High-Throughput drug screen in 47 multiple myeloma cell lines against the NCATS MIPE library collection: VP6_DJ cell viability assay (AID 1919867). Note: nearly all actives have a fitted effect of over 40% in size. The essentials:
as §1

The nature of assay [3]: Quantitative High-Throughput drug screen in 47 multiple myeloma cell lines against the NCATS MIPE library collection: UTMC2_PLB cell viability assay (AID 1919868). Note: nearly all actives have a fitted effect of over 55% in size. The following applies: CellTiter-Glo ATP luminescence, 48 h; viability (% of DMSO control): at 45.8 µM (top of the series). The essentials:
as §1
(In general: In ATP-based viability assays light output follows the ATP content of the culture.)

Assay [4] in a line: Quantitative High-Throughput drug screen in 47 multiple myeloma cell lines against the NCATS MIPE library collection: PE2_PLB cell viability assay (AID 1919869). Note: nearly all actives have a fitted effect of over 35% in size. The gist of the method: as §1
A short description of assay [5]: Quantitative High-Throughput drug screen in 47 multiple myeloma cell lines against the NCATS MIPE library collection: PCM6_Riken cell viability assay (AID 1919870). Note: nearly all actives have a fitted effect of over 30% in size. The essentials:
as §1

Assay [6] can be described thus: Quantitative High-Throughput drug screen in 47 multiple myeloma cell lines against the NCATS MIPE library collection: OPM2_DSMZ cell viability assay (AID 1919872). Note: nearly all actives have a fitted effect of over 30% in size. The gist of the method:
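Luminescent ATP measurement with CellTiter-Glo gives viability, scaled between DMSO-only wells (100%) and media-only wells (0%). Cells, 500 per well, faced library compounds for 48 hours at 37C.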

Assay [7] is described as follows: Quantitative High-Throughput drug screen in 47 multiple myeloma cell lines against the NCATS MIPE library collection: KMS28BM_JCRB cell viability assay (AID 1919874). Note: nearly all actives have a fitted effect of over 35% in size. The gist of the method: as §1
Assay [8] in a line: Quantitative High-Throughput drug screen in 47 multiple myeloma cell lines against the NCATS MIPE library collection: RPMI8226_ATCC cell viability assay (AID 1919871). Note: nearly all actives have a fitted effect of over 30% in size. The gist of the method: as §1
Assay [9] is described as follows: Quantitative High-Throughput drug screen in 47 multiple myeloma cell lines against the NCATS MIPE library collection: KMS11_JCRBsus cell viability assay (AID 1919873). Note: nearly all actives have a fitted effect of over 50% in size. The essentials:
as §1
Potency is the fitted concentration of half-maximal effect.

On to `CC(=O)SCC(Cc1ccccc1)C(=O)NCC(=O)OCc1ccccc1` (stereo not given), for which the Potency in [1] is 2.96 µM (active); in [2], 5.9 µM (active); in assay [3], 1.32 µM (active); in [4], 0.935 µM (active); in assay [5] it was 1.48 µM (active); in assay [6] it was 5.9 µM (active). In addition, the Potency in assay [7] was 11.8 µM (active).
As to `Cc1cc(Nc2ncc3c(n2)N(C)C(=O)N(c2cc(NC(=O)c4cccc(C(F)(F)F)c4)ccc2C)C3)n(C)n1`, the Potency in [1] is 2.35 µM (active); in assay [2] it was 0.935 µM (active); in assay [3], 0.418 µM (active); in assay [4], 0.743 µM (active); in [5], 1.87 µM (active); in assay [6] it was 0.743 µM (active). Further, the Potency in [7] is 3.32 µM (active).
As to `Cc1cnn(C)c1C(=O)Nc1cc(Nc2ccc3c(C=Cc4ccccn4)n[nH]c3c2)ccc1F`, the Potency in [1] is 4.69 µM (active); in [2], 10.5 µM (active); in [3], 10.5 µM (active); in assay [4], 2.64 µM (active); in assay [5] it was 4.69 µM (active); in assay [8], 26.4 µM (active). Further, the Potency in assay [6] is 18.7 µM (active); in assay [9], 11.8 µM (active); in assay [7], 20.9 µM (active).
Take `C=CCNC1=C2C[C@@H](C)C[C@H](OC)[C@@H](O)[C@@H](C)C=C(C)[C@H](OC(N)=O)[C@@H](OC)C=CC=C(C)C(=O)NC(=CC1=O)C2=O`: the Potency was 0.662 µM (active) in assay [1]; 0.264 µM (active) in assay [2]; 1.32 µM (active) in assay [3]; 4.18 µM (active) in assay [4]; 1.48 µM (active) in assay [5]; 1.05 µM (active) in assay [8]. Further, the Potency in assay [9] was 0.059 µM (active); in assay [7] it was 0.662 µM (active).
Regarding `CCCNC(=O)[C@H]1O[C@H]1C(=O)N[C@H](C(=O)N1CCC[C@@H]1C(=O)OC)C(C)CC` (stereo not given in full), the Potency in assay [1] was 14.8 µM (active); in assay [2], 16.6 µM (active); in [4], 4.18 µM (active); in assay [5], 16.6 µM (active); in [8] it was 20.9 µM (active); in assay [6] it was 11.8 µM (active). The values for the Potency in assay [9] and in assay [7] were 23.5 µM (active) and 7.43 µM (active), respectively.
Consider `Nc1ccc(C(=O)Nc2cccc(-c3nc(N4CCOCC4)c4oc5ncccc5c4n3)c2)cn1`, for which the Potency in [1] is 5.9 µM (active); in [2], 4.18 µM (active); in [3], 3.32 µM (active); in [4] it was 2.09 µM (active); in assay [5], 5.9 µM (active); in [6], 5.26 µM (active). Further, in [7], the Potency was 26.4 µM (active).
As to `c1coc(CNc2ncnc3nc[nH]c23)c1`, the Potency result in [1], in assay [3], in assay [6], in assay [9] and in [7] was “inactive” in each case. Further, in [2], the Potency is 18.7 µM (active).
`C[C@H]1C[C@H]2[C@@H]3CCC4=CC(=O)C=C[C@]4(C)[C@@H]3C(=O)C[C@]2(C)[C@@]1(O)C(=O)CO`: the Potency result in [1], in assay [4], in assay [5], in assay [8] and in assay [6] was “inactive” each time. Besides, the Potency in assay [2] was 6.62 µM (active).
As for `CCC(C)CCCCC(=O)N[C@@H](CCN)C(=O)NC(C(=O)N[C@H](CCN)C(=O)N[C@@H]1CCNC(=O)C([C@@H](C)O)NC(=O)[C@@H](CCN)NC(=O)[C@@H](CCN)NC(=O)[C@@H](CC(C)C)NC(=O)[C@H](Cc2ccccc2)NC(=O)[C@H](CCN)NC1=O)[C@@H](C)O` (stereo partly drawn) ({Octanoyl(6-Me)}-[Dab][ξThr(3R)][dDab][dDab][Dab]F[dL][dDab][dDab][ξThr(3R)]; lactam 4-C), the Potency result in assay [1], in [2], in assay [4], in [5], in [8] and in assay [6] was “inactive” throughout. In addition, the Potency result in assay [7] is “inactive”.
On to `Cc1cncc2cccc(S(=O)(=O)N3CCCN(C(=O)CN)C[C@@H]3C)c12`, for which the Potency in assay [1] is 20.9 µM (active); in [3], 5.9 µM (active); in assay [5], 20.9 µM (active); in assay [7], 1.18 µM (active). The Potency entry in assay [2] and in assay [8] was “inactive” throughout.
For `Cn1cc(C2=C(c3c4n(c5ccccc35)CCC(CN)C4)C(=O)NC2=O)c2ccccc21` (stereo not given), the Potency in assay [1] is 7.43 µM (active); in assay [2] it was 6.62 µM (active); in assay [4] it was 7.43 µM (active); in assay [5] it was 5.26 µM (active); in [8] it was 18.7 µM (active); in [6], 18.7 µM (active). Also, the Potency was 7.43 µM (active) in assay [9] and 10.5 µM (active) in assay [7].
As to `COc1cc(N2CCC(C(N)=O)CC2)ccc1Nc1nc(N)c(Cl)c(Nc2ccccc2S(=O)(=O)C(C)C)n1`, the Potency was 0.0935 µM (active) in [1]; 0.418 µM (active) in [2]; 0.132 µM (active) in assay [3]; 0.418 µM (active) in assay [4]; 0.833 µM (active) in assay [5]; 0.833 µM (active) in [7].
On to `O=C(C=Cc1ccc(CN(CCO)CCc2c[nH]c3ccccc23)cc1)NO`, for which the Potency is 0.166 µM (active) in [1]; 0.059 µM (active) in assay [2]; 0.166 µM (active) in [4]; 0.132 µM (active) in assay [5]; 0.235 µM (active) in assay [8]; 0.209 µM (active) in assay [6]. Further, the Potency in [7] is 0.0526 µM (active).
With `Nc1nc(=O)n([C@H]2CSC(CO)O2)cc1F` (stereo not given in full), the Potency entry in [1], in assay [2], in [4], in assay [5], in assay [8] and in assay [6] was “inactive” throughout.
On to `N=c1ccn2c(n1)O[C@H]1[C@@H](O)[C@@H](CO)O[C@H]12`, for which the Potency in assay [1] was 5.9 µM (active); in assay [2] it was 18.7 µM (active); in assay [3], 14.8 µM (active); in [9], 0.469 µM (active). Moreover, the Potency entry in [4], in [8] and in assay [6] was “inactive” throughout.
